# Several values for one entry are separate records, joined by “and”; a condition that tells them apart may be missing. Identical values can stand only once. Results filed as inconclusive are left out. Some compounds were tested as several samples or in several runs, with calls that do not always agree. Activity calls are given as the source filed them. The calls were made as follows, unless noted: active = hit-call score of the fitted dose curve at least 0.9, where 1 is the maximum; inactive = score below 0.9.
# Experiments:
# [1] = biological target: human Vitamin D Receptor (VDR), VDR (gene 7421) (UniProt P11473); test: ATG_VDR_TRANS: Attagene TRANS-FACTORIAL HepG2 Assay for human Vitamin D Receptor (VDR) (AID 2283022; active = hit-call score of the fitted dose curve at least 0.9, where 1 is the maximum)
# Chain of human Vitamin D Receptor (VDR), VDR (gene 7421) (P11473 whole entry, looked up, the tested form may be a part): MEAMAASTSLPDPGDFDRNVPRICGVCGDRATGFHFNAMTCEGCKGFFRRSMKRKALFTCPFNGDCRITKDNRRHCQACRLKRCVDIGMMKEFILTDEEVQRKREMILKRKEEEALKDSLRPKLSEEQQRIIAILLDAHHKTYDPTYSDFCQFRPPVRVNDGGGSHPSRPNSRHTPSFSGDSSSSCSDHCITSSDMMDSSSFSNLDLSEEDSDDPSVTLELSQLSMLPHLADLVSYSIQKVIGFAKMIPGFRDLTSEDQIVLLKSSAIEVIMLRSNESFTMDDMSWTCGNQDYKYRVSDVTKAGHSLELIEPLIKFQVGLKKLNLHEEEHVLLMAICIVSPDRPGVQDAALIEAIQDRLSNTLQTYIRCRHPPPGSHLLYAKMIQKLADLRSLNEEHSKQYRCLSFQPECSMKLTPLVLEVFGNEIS
# How it was run: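 Transactivation by an exogenous VDR-Gal4 chimera in transiently transfected HepG2 cells was measured as reporter transcript level 24 hours after chemical treatment. RT-PCR products were analysed by capillary electrophoresis and fitted in the positive direction relative to DMSO.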
# [2] = BSK_3C_SRB: Viability Assessment in the BioMAP Diversity Plus: 3C Assay (AID 2283023); conditions: primary human endothelial cells (HUVEC);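 also: fitted both ways against DMSO so a hit may be signal rise or drop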
# How it was run: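 Cytotoxicity readout in parallel HUVEC 3C cultures: after 24 h compound exposure, cells fixed with 10% TCA, stained with 0.1% SRB and read at 560 nm. Gain or loss relative to DMSO fitted.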
# [3] = BSK_3C_Vis: BioMAP Diversity Plus: 3C Assay for Morphology Visualization (AID 2283025); conditions: primary human endothelial cells (HUVEC);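 also: fitted both ways so gain or loss versus DMSO counts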;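 as to AC50: light microscopy image of cell morphology used as background control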
# How it was run: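 Endothelial cells from human umbilical vein were treated with test chemicals for 24 h and inspected by light microscopy for changes in cell conformation.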
# [4] = read-out: Pselectin, SELP (gene 6403); test: BSK_4H_Pselectin: BioMAP Diversity Plus: 4H Assay for Pselectin Biomarker Activity (AID 2283026); conditions: primary human endothelial cells (HUVEC); actives raise or lower the signal
# How it was run: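 Human vascular endothelium from umbilical vein; P-selectin measured by ELISA at 24 h post-dose, with cytotoxicity checked by sulforhodamine B total-protein staining in parallel cultures (0.1% SRB after 10% TCA fixation, read at 560 nm).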
# [5] = BSK_BE3C_SRB: Viability Assessment in the BioMAP Diversity Plus: BE3C Assay (AID 2283028); conditions: primary human bronchial epithelial cells;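 also: measured 24 h after chemical dosing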;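 as to AC50: fitted both ways so AC50 may mark signal gain or loss versus DMSO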
# How it was run: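 Cytotoxicity read-out: SRB (0.1%) staining of TCA-fixed (10%) human lung bronchial epithelial cells, absorbance 560 nm, 24 h post-dosing. Curves fitted both directions relative to DMSO.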
# [6] = read-out: Thrombomodulin, THBD (gene 7056); test: BSK_3C_Thrombomodulin: BioMAP Diversity Plus: 3C Assay for Thrombomodulin Biomarker Activity (AID 2283029); conditions: primary human endothelial cells (HUVEC); actives raise or lower the signal
# How it was run: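 Thrombomodulin ELISA, human primary HUVEC, 24 h post-dose; data fitted in both directions relative to DMSO.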
# [7] = read-out: Urokinase-type plasminogen activator receptor (uPAR), PLAUR (gene 5329); test: BSK_4H_uPAR: BioMAP Diversity Plus: 4H Assay for Urokinase-type plasminogen activator receptor (uPAR) Biomarker Activity (AID 2283030); conditions: primary human endothelial cells (HUVEC); actives raise or lower the signal
# How it was run: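 uPAR level read by ELISA on HUVEC cultures (BioMAP 4H) 24 h post-dosing, analyzed for gain or loss relative to DMSO. Parallel SRB staining assessed overt cytotoxicity.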
# [8] = read-out: Vascular endothelial growth factor receptor 2 (Homo sapiens) (UniProt P35968); test: BSK_4H_VEGFRII: BioMAP Diversity Plus: 4H Assay for Vascular endothelial growth factor receptor 2 (VEGFR2) Biomarker Activity (AID 2283031); conditions: primary human endothelial cells (HUVEC); actives raise or lower the signal;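 as to AC50: cell-surface VEGFR2 protein level quantified by ELISA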
# How it was run: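 Measured by ELISA after 24 h of compound treatment: VEGFR2 on primary human umbilical vein endothelial cells, fitted in both directions relative to DMSO. Parallel cultures received SRB staining (560 nm) for overt cytotoxicity.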
# [9] = read-out: Matrix Metallopeptidase 1 (MMP1), MMP1 (gene 4312); test: BSK_BE3C_MMP1: BioMAP Diversity Plus: BE3C Assay for Matrix Metallopeptidase 1 (MMP1) Biomarker Activity (AID 2283024); conditions: primary human bronchial epithelial cells; actives raise or lower the signal
# How it was run: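 Dose cells, wait 24 h, run MMP1 ELISA; cells are human bronchial epithelial primaries. Both increases and decreases relative to DMSO counted.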
# [10] = BSK_4H_SRB: Viability Assessment in the BioMAP Diversity Plus: 4H Assay (AID 2283027); conditions: primary human endothelial cells (HUVEC);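 also: cells exposed to compound for 24 h before staining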;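 as to AC50: curves fitted both ways versus DMSO so AC50 may be loss or gain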
# How it was run: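 Absorbance at 560 nm of SRB-stained total protein served as the viability read-out in confluent primary human umbilical vein endothelium 24 h after chemical treatment. Curves were fitted bidirectionally against DMSO as negative control.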
compound,measurement,setting,value
CCCCCCC(C)OC(=O)COc1nc(F)c(Cl)c(N)c1Cl (stereo not given),outcome,[1],inactive
same,AC50,[2],30.1 µM (active)
same,AC50,[3],29.4 µM (active)
same,AC50,[4],30.8 µM (active)
same,outcome,[5],inactive
same,outcome,[6],inactive
same,AC50,[7],31.2 µM (active)
same,AC50,[8],31.9 µM (active)
CC(C)CCCCCCc1ccc(O)cc1,outcome,[1],inactive
same,AC50,[2],9.24 µM (active)
same,AC50,[9],32 µM (active)
same,AC50,[3],5.31 µM (active)
same,AC50,[4],9.15 µM (active)
same,AC50,[10],6.94 µM (active)
same,AC50,[5],36 µM (active)
same,AC50,[6],20 µM (active)
same,AC50,[7],9.57 µM (active)
COCCO,outcome,[1],inactive
same,outcome,[3],inactive
same,outcome,[4],inactive
same,outcome,[5],inactive
same,outcome,[6],inactive
same,outcome,[7],inactive
C[C@]12CC[C@@H]3c4ccc(O)cc4C[C@@H](CCCCCCCCCS(=O)CCCC(F)(F)C(F)(F)F)[C@H]3[C@@H]1CC[C@@H]2O (stereo not given in full),outcome,[1],inactive
same,outcome,[3],inactive
same,outcome,[4],inactive
same,outcome,[5],inactive
same,outcome,[6],inactive
same,AC50,[7],12.4 µM (active)
C#CCOC(=O)[C@@H](C)Oc1ccc(Oc2ncc(Cl)cc2F)cc1,outcome,[1],inactive
same,outcome,[3],inactive
same,outcome,[4],inactive
same,outcome,[10],inactive
same,outcome,[5],inactive
same,outcome,[6],inactive
same,outcome,[7],inactive
Cc1nn(C)c(Oc2ccccc2)c1C=NOCc1ccc(C(=O)OC(C)(C)C)cc1,outcome,[1],inactive
same,AC50,[2],9.91 µM (active)
same,AC50,[3],15.2 µM (active)
same,AC50,[4],12.9 µM (active)
same,AC50,[10],16.3 µM (active)
same,AC50,[5],12 µM (active)
same,AC50,[6],5.41 µM (active)
same,AC50,[7],30.6 µM (active)
same,outcome,[8],inactive
N#CSCSc1nc2ccccc2s1,outcome,[1],inactive
same,AC50,[9],7.12 µM (active) and 11.3 µM (active)
same,AC50,[3],4.4 µM (active) and 4.82 µM (active)
same,AC50,[4],1.24 µM (active) and 5.49 µM (active)
same,AC50,[5],5.15 µM (active)
same,outcome,[5],inactive
same,AC50,[6],35.8 µM (active)
same,outcome,[6],inactive
same,AC50,[7],5.3 µM (active) and 6.65 µM (active)
same,AC50,[8],5.06 µM (active) and 5.42 µM (active)
CCOC(=O)NCCOc1ccc(Oc2ccccc2)cc1,outcome,[1],inactive
same,AC50,[2],20 µM (active)
same,outcome,[9],inactive
same,AC50,[3],39 µM (active)
same,outcome,[4],inactive
same,outcome,[10],inactive
same,outcome,[5],inactive
same,outcome,[6],inactive
same,outcome,[7],inactive
CC1(C)C(C=C(Cl)Cl)C1C(=O)OCc1cccc(Oc2ccccc2)c1 (stereo not given),outcome,[1],inactive
same,AC50,[3],20 µM (active)
same,outcome,[4],inactive
same,outcome,[5],inactive
same,outcome,[6],inactive
same,outcome,[7],inactive
C=CCOC(Cn1ccnc1)c1ccc(Cl)cc1Cl (stereo not given),outcome,[1],inactive
same,AC50,[3],9.8 µM (active)
same,outcome,[4],inactive
same,outcome,[10],inactive
same,outcome,[5],inactive
same,outcome,[6],inactive
CCOC(=O)COc1cc(-n2ncc(C(F)(F)F)c(C)c2=O)c(F)cc1Cl,outcome,[1],inactive
same,outcome,[2],inactive
same,outcome,[9],inactive
same,outcome,[3],inactive
same,outcome,[4],inactive
same,outcome,[5],inactive
same,outcome,[6],inactive
same,outcome,[7],inactive
CCCOC(=O)NCCCN(C)C,outcome,[1],inactive
same,outcome,[9],inactive
same,outcome,[3],inactive
same,outcome,[4],inactive
same,outcome,[5],inactive
same,outcome,[6],inactive
same,outcome,[7],inactive
C#C[C@]1(O)CC[C@H]2[C@@H]3CCC4=CC(=O)CC[C@@H]4[C@H]3CC[C@@]21CC,outcome,[1],inactive
same,AC50,[9],3.16 µM (active)
same,outcome,[3],inactive
same,outcome,[4],inactive
same,outcome,[5],inactive
same,outcome,[6],inactive
same,outcome,[7],inactive
same,outcome,[8],inactive
CCCCCOC(=O)COc1cc(N2C(=O)C3=C(CCCC3)C2=O)c(F)cc1Cl,outcome,[1],inactive
same,outcome,[9],inactive
same,outcome,[3],inactive
same,outcome,[4],inactive
same,outcome,[5],inactive
same,outcome,[6],inactive
same,outcome,[7],inactive
O=C(c1ccc(O)cc1O)c1ccc(O)cc1O,outcome,[1],inactive
same,outcome,[3],inactive
same,outcome,[4],inactive
same,outcome,[5],inactive
same,outcome,[6],inactive
same,outcome,[7],inactive
Oc1ccc(C(c2ccc(O)cc2)C(Cl)(Cl)Cl)cc1,outcome,[1],inactive
same,AC50,[2],16.4 µM (active)
same,AC50,[3],29.4 µM (active)
same,AC50,[4],20 µM (active)
same,AC50,[5],30.2 µM (active)
same,AC50,[6],6.1 µM (active)
same,AC50,[7],31.4 µM (active)
O=C(c1ccccc1)C1CCCCC1,outcome,[1],inactive
same,outcome,[2],inactive
same,outcome,[3],inactive
same,outcome,[4],inactive
same,outcome,[10],inactive
same,outcome,[5],inactive
same,outcome,[6],inactive
same,outcome,[7],inactive
COC(=O)c1c(Cl)nn(C)c1S(=O)(=O)NC(=O)Nc1nc(OC)cc(OC)n1,outcome,[1],inactive
same,outcome,[3],inactive
same,outcome,[4],inactive
same,outcome,[5],inactive
same,outcome,[6],inactive
same,outcome,[7],inactive
N[C@@H](Cc1cc(I)c(Oc2ccc(O)c(I)c2)c(I)c1)C(=O)O,outcome,[1],inactive
same,AC50,[9],3.8 µM (active)
same,outcome,[3],inactive
same,outcome,[4],inactive
same,outcome,[10],inactive
same,outcome,[5],inactive
same,outcome,[6],inactive
same,outcome,[7],inactive
CCOC(=O)[C@H](C)Oc1ccc(Oc2nc3ccc(Cl)cc3o2)cc1,outcome,[1],inactive
same,outcome,[3],inactive
same,outcome,[4],inactive
same,outcome,[5],inactive
same,outcome,[6],inactive
same,outcome,[7],inactive
COc1c(Cl)ccc(Cl)c1C(=O)O,outcome,[1],inactive
same,outcome,[3],inactive
same,outcome,[4],inactive
same,outcome,[5],inactive
same,outcome,[6],inactive
same,outcome,[7],inactive
CCN(CC)C(=O)c1cccc(C)c1,outcome,[1],inactive
same,outcome,[9],inactive
same,outcome,[3],inactive
same,outcome,[4],inactive
same,outcome,[10],inactive
same,outcome,[5],inactive
same,outcome,[6],inactive
same,outcome,[7],inactive
O=C(O)C1(C(=O)Nc2ccc(Cl)cc2Cl)CC1,outcome,[1],inactive
same,outcome,[3],inactive
same,outcome,[4],inactive
same,outcome,[10],inactive
same,outcome,[5],inactive
same,outcome,[6],inactive
same,outcome,[7],inactive
COC(=O)c1ccccc1S(=O)(=O)NC(=O)Nc1nc(OC(F)F)cc(OC(F)F)n1,outcome,[1],inactive
same,outcome,[3],inactive
same,outcome,[4],inactive
same,outcome,[10],inactive
same,outcome,[5],inactive
same,outcome,[6],inactive
same,outcome,[7],inactive
COC(=O)c1ccc(CNS(C)(=O)=O)cc1S(=O)(=O)NC(=O)Nc1nc(OC)cc(OC)n1,outcome,[1],inactive
same,outcome,[9],inactive
same,outcome,[3],inactive
same,outcome,[4],inactive
same,outcome,[5],inactive
same,outcome,[6],inactive
same,outcome,[7],inactive
CC(=O)[C@H]1CC[C@H]2[C@@H]3CCC4=CC(=O)CC[C@]4(C)[C@H]3CC[C@]12C,outcome,[1],inactive
same,AC50,[3],9.8 µM (active)
same,AC50,[4],31.9 µM (active)
same,outcome,[5],inactive
same,outcome,[6],inactive
same,AC50,[7],10 µM (active)
CCCN(CCC)C(=O)SCC,outcome,[1],inactive
same,outcome,[3],inactive
same,outcome,[4],inactive
same,outcome,[10],inactive
same,outcome,[5],inactive
same,outcome,[6],inactive
same,outcome,[7],inactive
CCOC(=O)C(C)Oc1ccc(Oc2nc3ccc(Cl)cc3o2)cc1 (stereo not given),outcome,[1],inactive
same,outcome,[9],inactive
same,outcome,[3],inactive
same,outcome,[4],inactive
same,outcome,[10],inactive
same,outcome,[5],inactive
same,outcome,[6],inactive
same,outcome,[7],inactive
c1ccc(Nc2ccccc2)cc1,outcome,[1],inactive
same,outcome,[2],inactive
same,outcome,[3],inactive
same,outcome,[4],inactive
same,outcome,[5],inactive
same,outcome,[6],inactive
same,outcome,[7],inactive
